From PubChem BioAssay (NCI) come the findings set out here.

What all share (assay): NCI-60 one-dose screen, 48 h (100 = growth as untreated, 0 = no growth, -100 = all killed)
Settings in all cases: 10 µM unless noted

Test [1] deals with SK-MEL-2 melanoma.
The test system of test [2] is SN12C renal.
For test [3], the system named is UO-31 renal.
The subject of test [4] is TK-10 renal.
The subject of test [5] is ACHN renal.
For test [6], the system named is CAKI-1 renal.
For test [7], the system named is A498 renal.
Test [8] concerns CCRF-CEM leukemia.
The test system of test [9] is MOLT-4 leukemia.
Test [10] deals with SR leukemia.
Test [11] concerns RPMI-8226 leukemia.
The subject of test [12] is OVCAR-8 ovarian.
Test [13] has as its system OVCAR-5 ovarian.
The test system of test [14] is OVCAR-4 ovarian.
The test system of test [15] is SK-OV-3 ovarian.
Test [16] deals with IGROV1 ovarian.
Test [17] concerns OVCAR-3 ovarian.
Test [18] deals with HS 578T breast.
Test [19] has as its system NCI/ADR-RES ovarian.

Compounds without any hit were thinned out: in the full panel of roughly 83,000, 20% have a hit.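 Interpretation: 100, growth as untreated; towards 0, rising growth inhibition; 0, no net growth; 0 to -100, cell death. Compounds scoring below 10 were considered active.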 Values without a mark were called inactive. Activity calls are given as the source filed them.

With `CCN(C(C)=O)c1ccc([N+](=O)[O-])cc1`, the growth in test [1] was 107%; in test [2] it was 105%; in test [3] it was 89.7%; in [4], 93%; in test [5] it was 113%; in test [6] it was 102%. The growth in test [7] was 82.5%; in test [8], 98.9%; in [9], 95.6%; in [10] it was 97%; in test [11], 93.9%; in test [12] it was 99.2%. For the same molecule, the growth in test [13] was 111%; in test [14], 113%; in test [15], 109%; in test [16], 107%; in [17] it was 107%; in test [18] it was 99.8%. Also, the growth in test [19] is 102%.
As to `CCC(/C=C\C(C)=O)CC`, the growth in test [1] was 112%; in [2] it was 98.3%; in test [3], 92.3%; in test [4], 102%; in [5], 102%; in test [6], 100%. In addition, the growth in test [7] was 90.4%; in [8], 105%; in [9], 112%; in [10] it was 101%; in test [11] it was 97.6%; in test [12] it was 103%. The growth in [13] is 104%; in test [14] it was 86.5%; in test [15] it was 110%; in [16] it was 115%; in test [17] it was 122%; in test [18], 102%. Further, the growth in [19] is 105%.
For the molecule `Cc1ccc(C)c2c1CCC2=O`, the growth was 122% in [1]; 102% in test [2]; 90.6% in test [3]; 105% in test [4]; 102% in [5]; 95.9% in test [6]. Besides, the growth is 56.8% in test [7]; -32.7% (active) in [8]; 121% in test [9]; 132% in test [10]; 84.1% in test [11]; 104% in test [12]. The growth in [13] is 95.8%; in test [14], 105%; in [15], 121%; in test [16], 117%; in [17], 96.7%; in [18], 92.6%. Moreover, the growth in test [19] is 101%.
For the molecule `COc1ccc2c(Cl)cc(NC(=O)Nc3c(C)cccc3C)nc2c1`, the growth in [1] was 106%; in test [2], 82.6%; in test [3], 14.4%; in test [4], 35%; in [5] it was 41.9%; in test [6], 11.1%. The growth in test [7] was 36.1%; in test [8], 86.5%; in test [9], 81.6%; in test [10] it was 63.4%; in test [11], 73%; in test [12] it was 61.3%. Further, the growth in test [13] was 83%; in test [14] it was -14.7% (active); in [15], -6.49% (active); in [16], 52.3%; in test [17] it was 78.2%; in test [18], 57.2%. Moreover, in [19], the growth was 78.2%.
Regarding `S=C(Sc1ccc(Cl)cc1)Sc1ccc(Cl)cc1`, the growth in [1] was 90.9%; in test [2], -47.6% (active); in [3], -59.8% (active); in test [4], -36.3% (active); in test [5], 70%; in test [6], -75.6% (active). Also, the growth in test [7] is 70.6%; in test [8], -15.8% (active); in [9] it was -25.4% (active); in [10] it was -46.5% (active); in test [11] it was -46.6% (active); in test [12], 22.1%. Besides, the growth in test [13] is 60.1%; in [14], 10.1%; in test [15], 109%; in test [16] it was -49.8% (active); in [17], -64.7% (active); in test [18], 7.84% (active). Besides, in test [19], the growth was 5.64% (active).
Turning to `CCOC(=O)c1ccc(Nc2sc(C(=O)c3ccc(Br)cc3)c(N)c2C#N)cc1`, the growth is 21.7% in test [1]; 43.9% in test [2]; 25.6% in [3]; 42.4% in test [4]; 44% in [5]; 10.7% in test [6]. Besides, the growth is -8.46% (active) in [7]; 12.8% in [8]; 33.5% in test [9]; 18.6% in test [10]; 18.7% in [11]; 29.6% in [12]. For the same molecule, the growth in test [13] was 46.8%; in [14], 70.5%; in test [15], 11.7%; in test [16], 31.3%; in [17], -6.38% (active); in test [18], 20.8%. For the same molecule, the growth in test [19] was 22%.
Regarding `OCC1OC(n2ccc3c2ncn2ncnc32)C(O)C1O` (configuration not stated), the growth in test [1] is 67.7%; in [2], 27.5%; in test [3], 27.6%; in [4], 22.2%; in test [5], 29%; in test [6] it was 43.5%. The growth was -5.58% (active) in [7]; 14.1% in [8]; 16.1% in test [9]; 20.6% in test [10]; 60.7% in [11]; 6.1% (active) in [12]. Further, the growth in test [13] is 30.2%; in [14], 53.3%; in test [15] it was 58%; in test [16], 53.4%; in test [17] it was 28.9%; in [18] it was 65.2%. Moreover, in test [19], the growth is 23.1%.
As to `C1=NCCc2ccccc21`, the growth was 99.7% in test [1]; 102% in test [2]; 84.3% in test [3]; 119% in test [4]; 101% in test [5]; 99.7% in test [6]. For the same molecule, the growth in test [7] is 59.9%; in test [8] it was 96.8%; in [9], 101%; in test [10], 97%; in test [11], 99%; in [12], 99.1%. Further, the growth was 105% in test [13]; 98.7% in test [14]; 93% in test [15]; 105% in test [16]; 100% in test [17]; 83.8% in test [18]. Further, the growth in test [19] is 106%.
